# Records with an inconclusive call do not appear. Entries that show only a call come without a potency. Calls of active or inactive are those of the source. Calls come from the whole dose curve; as a rule, active = well fitted activation curve with a large enough effect; inconclusive = small, poorly fitted or top-dose-only effect; inactive = flat fitted curve, though single readings scatter.
# Test: qHTS for Activators of Parkin Expression: LOPAC Validation Assay (NLuc Reporter) (AID 720572)
# Details: Parkin promoter NanoLuc reporter cells, luminescence; series mostly up to 46.1 µM
# From the text: Parkin is an E3 ubiquitin ligase localized in the cytosol of cells expressed in many tissues, including brain, skeletal muscle, heart and liver tissues. One hour after stress induction by mitochondrial uncouplers (which mimic mitochondria damage by decreasing the mitochondrial inner membrane electrochemical gradient that is used to produce ATP), Parkin translocates from the cytosol to mitochondria in many cultured cell types, including neurons and HeLa cells. Administration of other mitochondrial poisons, such as Paraquat and azide in cells lacking mitochondrial DNA (mtDNA), induces Parkin translocation to mitochondria. […] It was proposed that Parkin (together with Pink1) mediates a mitochondrial quality control pathway to maintain organelle population fidelity by removing damaged mitochondria. Understanding the normal physiologic role of Parkin (and Pink1) may uncover novel treatment strategies for sporadic Parkinson's disease patients with mutation in these genes.
# A cell based qHTS in 1536 well format was developed assess modulation of Parkin expression using a neuronal cell line that stably expresses a stably expresses a luminescent coincidence reporter (FLuc and NLuc reporters) behind the Parkin promoter. The LOPAC library is used to validate the assay for quantitative high-throughput screening. The data herein reports the signal from the NLuc reporter. An increase in this signal = activation of Parkin expression. For this assay , a positive control normalized signal increase corresponding to a high quality qHTS curve class in both luminescent channels is the desired outcome for this assay.
# NIH Chemical Genomics Center [NCGC]
# NIH Molecular Libraries Probe Centers Network [MLPCN]
# Assay Submitter (PI): Richard Youle, National Institute of Neurological Disorders and Strokes (NINDS), NIH
# [1] Narendra, D., et al., Parkin is recruited selectively to impaired mitochondria and promotes their autophagy. J Cell Biol, 2008. 183(5): p.
# [2] Suen, D.F., et al., Parkin overexpression selects against a deleterious mtDNA mutation in heteroplasmic cybrid cells. Proc Natl Acad Sci U S A, 2010. […] 11835-40.
# [3] Cheng K, Inglese J. A coincedence reporter-gene system for high-throughput screening. Nat Methods. 2012: 9(10);937
# Five microliters (1,500 cells/well) of the Parkin coincidence reporter cells were seeded to 1536 well assay plates (Greiner Catalog # 789173-F) and incubated at 37 C, 5% CO2 for 24 hours. Compounds (23 nL) were pinned using the Kalypsys robotic system equipped with 1536 pin head adaptor in 7-point dose response. The assay plates were incubated for additional 24 hr at 37 C, 5% CO2 followed by a volume reduction in each well to 2 uL using an automated plate washer/aspirator. Following the volume reduction,2 uL of FLuc detection reagent and plates were incubated for 10 minutes at room temperature. The FLuc luminescence signal was obtained using the PerkinElmer ViewLux plate imager and then 2 uL of NanoLuc detection reagent was added to the plates. After another 10 minute incubation, NanoLuc signal was obtained using the PerkinElmer ViewLux plate imager as before. Data from each channel was normalized to DMSO (neutral control) and the positive control compounds (100%).
row,SMILES,Potency
1,O=C1OC(=O)C2C3CCC(O3)C12 (stereo not given),inactive
2,O=C1NC(=O)c2cc(Nc3ccccc3)c(Nc3ccccc3)cc21,inactive
3,Nn1nnc2ccccc21,inactive
4,CCC1(O)CC2CN(CCc3c([nH]c4ccccc34)[C@@](C(=O)OC)(c3cc4c(cc3OC)N(C=O)C3[C@]45CCN4CC=C[C@@](CC)([C@@H](OC(C)=O)[C@]3(O)C(=O)OC)[C@H]45)C2)C1 (stereo not given in full),inactive
5,NCCC1CCCC(CCN)N1 (stereo not given),inactive
6,Nc1ccc2c3c(cccc13)C(=O)NC2=O,inactive
7,[Li+],inactive
8,NC(N)=[N+]1CCc2ccccc2C1,inactive
9,COc1cc2c(CCNC(C)=O)c[nH]c2cc1O,inactive
10,NCCCCN,inactive
11,C=CCN1CCc2c(cc(O)c(O)c2Br)[C@@H](c2ccccc2)C1,inactive
12,O=C(O)Cc1ccc(O)c(O)c1,inactive
13,NC1(C(=O)O)CCCCC1,inactive
14,C=CCN1CCc2cc(O)c(O)cc2C(c2ccccc2)C1 (stereo not given),inactive
15,CC[C@H](NC(=O)c1c(C)c(-c2ccccc2)nc2ccccc12)c1ccccc1,inactive
16,O=C(O)CCC(=O)N1CCCC1C(=O)O (stereo not given),inactive
17,CSC(N)=NCCC[C@H](N)C(=O)O,inactive
18,N[C@@H](CS(=O)O)C(=O)O,inactive
19,N[C@@H](CCCC(=O)O)C(=O)O,inactive
20,CCCCCCCCCCCCCCSCC(=O)O,inactive

row,SMILES,Potency
1,COc1cc(CNC(=O)CCCCCCC(C)C)ccc1O,inactive
2,OC1(c2ccc(Cl)cc2)CCN(Cc2c[nH]c3ccccc23)CC1,inactive
3,O=c1[nH]c(=O)c2nc3ccccc3nc2[nH]1,inactive
4,Cc1cccc(C(=O)NCN2CCN(c3ccccc3C#N)CC2)c1,inactive
5,NC1(C(=O)O)CC1,inactive
6,C=C1C[C@@]23CC[C@H]4[C@@](C)(CCC[C@@]4(C)C(=O)O)[C@@H]2CC[C@]1(O)C3,inactive
7,CCOC(=O)C12CC1/C(=N/O)c1ccccc1O2 (stereo not given),inactive
8,Cc1cccc(C2CN(C)CCc3c2cc(O)c(O)c3Cl)c1 (stereo not given),inactive
9,COc1cc(/C=C(\C#N)C(=O)c2ccc(O)c(O)c2)cc(I)c1O,inactive
10,C=C1C[C@@]23CC[C@H]4[C@@](C)(CCC[C@@]4(C)C(=O)OC4OC(CO)C(O)C(O)C4O)[C@@H]2CC[C@]1(OC1OC(CO)C(O)C(O)C1OC1OC(CO)C(O)C(O)C1O)C3 (stereo not given in full),inactive
11,NC(Cc1cccc(-c2ccccc2CP(=O)(O)O)c1)C(=O)O (stereo not given),inactive
12,CCN1C(=O)C=CC1=O,inactive
13,NOCC(=O)O,inactive
14,Cc1cc(Cn2cnc3c2C[C@@H](C(=O)O)N(C(=O)C(c2ccccc2)c2ccccc2)C3)ccc1N,inactive
15,Nc1ccc(N2C(=O)c3ccccc3C2=O)c(Cl)c1,inactive
16,CO/N=C(\C(=O)N[C@@H]1C(=O)N2C(C(=O)O)=C(CSc3nc(=O)c(O)nn3C)CSC12)c1csc(N)n1 (stereo not given in full),inactive
17,NCCS(=O)O,inactive
18,NC[C@@H]1O[C@H](c2ccccc2)Cc2c1ccc(O)c2O,inactive
19,O=C(O)C1CN(CCCP(=O)(O)O)CCN1 (stereo not given),inactive
20,Cc1cccc(C)c1OCC(N)C(C)C (stereo not given),inactive

# — PubChem BioAssay (NCATS)
